Our source for the Potency, outcome and activity change, positive = activation values is PubChem BioAssay (Tox21).

Inconclusive results are not listed. Calls of active or inactive are those of the source. Unless noted, calls come from the whole dose curve; as a rule, active = well fitted curve in the direction sought with a large enough effect in the repeat runs; inconclusive = weak or mixed curves; inactive = no such curve, though single readings can be large; an effect the other way counts as inactive or inconclusive.

A short description of experiment [1]: qHTS assay to identify small molecule agonists of the hypoxia (HIF-1) signaling pathway - cell viability counter screen (AID 1224844; calls by dose curve; note: nearly all actives have a fitted effect of over 50% in size; note: potency is the fitted concentration of half-maximal effect). An outline of the steps:
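HRE-bla ME-180; 0.5% dFBS; cpd 17 h, 37C, 5% CO2; CellTiter-Glo lum., 30 min RT, post-FRET read, same wells.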
A general note: qHTS replaces the single test concentration by a dilution series.

Experiment [2] in a line: qHTS assay to identify small molecule agonists of H2AX (AID 1224845; active = well fitted activation curve with a large enough effect in the signal ratio in the repeat runs, not every such curve was filed as active; the % refers to the signal ratio). A digest of the protocol:
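Wild-type CHO-K1 cells plated overnight, then exposed 3 hr at 37C to compounds at 15 concentrations (0.76% DMSO). Lysed, then HTRF anti-pH2AX(S139)-cryptate/anti-H2AX-d2 detection after 24 hr at room temperature; emissions 665 and 620 nm.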

Experiment [3] in a line: qHTS assay to identify small molecule agonists of the hypoxia (HIF-1) signaling pathway (AID 1224846; active = well fitted activation curve with a large enough effect in the signal ratio in the repeat runs, not every such curve was filed as active; the % refers to the signal ratio). An outline of the steps:
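Reporter induction in HRE-bla ME-180 cells is taken as agonism: cells sit 5 hrs after plating, receive compounds or DMSO only, incubate 17 hrs at 37C under 5% CO2, and are loaded with CCF4-AM for beta-lactamase FRET measurement.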

Experiment [4] can be described thus: qHTS assay to identify small molecule agonists of H2AX - cell viability counter screen (AID 1224847; calls by dose curve; note: top concentration of the series differs between compounds; nearly all actives have a fitted effect of over 30% in size). A digest of the protocol:
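CHO-K1 cells plated overnight at 37C, then exposed 3 h at 37C to compounds at 15 concentrations (0.76% DMSO final). Viability by CellTiter-Glo luminescence after 30 min at room temperature.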

A short description of experiment [5]: qHTS RealTime-Glo MT Cell Viability Assay in HepG2 cells - 24 hour (AID 1224867). Note: nearly all actives have a fitted effect of over 50% in size. A digest of the protocol: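 Viability was tracked continuously by NanoLuc luminescence from prosubstrate reduced by living HepG2 cells, at successive time points over 40 h of compound exposure. Cells with reagent were preincubated 5 h at 37 °C before compound addition.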
Experiment [6] is described as follows: qHTS RealTime-Glo MT Cell Viability Assay in HEK293 cells - 32 hour (AID 1224868). Note: nearly all actives have a fitted effect of over 50% in size. Note: potency is the fitted concentration of half-maximal effect. An outline of the steps:
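Viability tracked continuously by luminescence as live cells reduce a prosubstrate for NanoLuc; HEK293 cells preincubated 5 h, compound-treated at 37 C, and read at 0, 8, 16, 24, 32 and 40 h.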

The nature of experiment [7]: A CellTox Green Cytotoxicity Assay to monitor cytotoxicity in HEK293 cells - 0 hour (AID 1224869). Note: nearly all actives have a fitted effect of over 50% in size. An outline of the steps: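 Tox21 screen in HEK293: membrane-impermeant cyanine dye fluoresces on binding dead-cell DNA; compound pinned 5 h post-seeding, plates held at 37 C, signal read repeatedly through 40 h.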
Experiment [8] can be described thus: qHTS assay to identify small molecule antagonists of the estrogen related receptor (ERR) signaling pathway from Tox21 library (AID 1224848). Note: nearly all actives have a fitted effect of over 50% in size. Note: potency is the fitted concentration of half-maximal effect. A digest of the protocol:
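Tox21 10K compounds in DMSO tested for ERR pathway antagonism in NTP's ERR cell line; 18 h, 37 C exposure; ONE-Glo luminescence.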

The nature of experiment [9]: qHTS assay to identify small molecule agonists of the estrogen related receptor (ERR) signaling pathway from Tox21 library (AID 1224849; calls by dose curve; note: nearly all actives have a fitted effect of over 15% in size). As to conditions: ERR reporter cell line, ONE-Glo luciferase, 18 h; at 92.4 µM (top of the series) unless noted. A digest of the protocol: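 Tox21 compounds tested for ERR agonism in an NTP reporter cell line: 18 h treatment at 37 C, then ONE-Glo luminescence.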
% is set by controls: 0 for no effect and ±100 for the full control effect.

In the case of `CC(=O)N[C@@H](CCC(N)=O)C(=O)O`, the Potency entry in experiment [1], in experiment [4], in [6] and in experiment [7] was “inactive” each time. Also, the result in [2], in [3] and in experiment [5] was inactive.

In the case of `Nc1[nH]c(=O)ncc1F`, the Potency result in [1], in [8], in [6] and in experiment [7] was “inactive” in each case. Also, the activity change, positive = activation in experiment [9] is -0.92% [at 42.5 µM] (inactive). Further, the outcome in experiment [5] was inactive.

Take `C1COCCO1`: the Potency result in experiment [1], in [4], in [8], in experiment [6] and in [7] was “inactive” each time. Besides, the result in [3] and in [5] was inactive. In addition, in experiment [9], the activity change, positive = activation is 5.15% (inactive).

`CCOC(=O)Cn1c(=O)sc2cccc(Cl)c21`: the Potency result in [1], in [4], in experiment [8], in experiment [6] and in experiment [7] was “inactive” in each case. Moreover, the outcome in [2] was inactive.

Regarding `OC1OC[C@@H](O)[C@H](O)[C@H]1O` (stereo partly specified), the Potency result in experiment [1], in experiment [4], in experiment [6] and in [7] was “inactive” in each case. In addition, the compound was called inactive in experiment [2], in [3] and in [5].

Take `COc1cc(C(=O)N2CCOCC2)cc(OC)c1OC`: the Potency entry in [1], in [4], in experiment [6] and in [7] was “inactive” throughout. Besides, the outcome in experiment [2], in [3] and in [5] was inactive.

Turning to `C=C(C)C(=O)NCCCN(C)C`, the Potency result in experiment [1], in experiment [4], in [6] and in experiment [7] was “inactive” throughout. For the same compound, the call in experiment [3] and in experiment [5] was inactive.

On to `CCCCOCC(C)OCC(C)O` (stereo unspecified), for which the Potency entry in experiment [1], in [6] and in [7] was “inactive” each time. The result in experiment [2], in [3] and in experiment [5] was inactive.

As to `CCCCN(CCO)CCO`, the Potency entry in experiment [1], in experiment [4], in experiment [8], in experiment [6] and in experiment [7] was “inactive” in each case. Further, the compound was called inactive in [3] and in experiment [5]. Besides, in experiment [9], the activity change, positive = activation is 3.71% (inactive).

Turning to `Cc1cc(C)c(NC(=O)CN(CC(=O)O)CC(=O)O)c(C)c1Br`, the Potency result in experiment [1], in experiment [4], in experiment [6] and in experiment [7] was “inactive” in each case. The compound was called inactive in [2], in [3] and in experiment [5].

`CC(C)(O)c1ccccc1`: the Potency entry in experiment [1], in experiment [4], in [8], in experiment [6] and in [7] was “inactive” in each case. Moreover, the call in experiment [2] and in experiment [5] was inactive.

Regarding `CCN(CC)C(=O)c1ccc(O)c(OC)c1`, the Potency result in experiment [1], in experiment [4], in experiment [6] and in [7] was “inactive” in each case. Further, the call in experiment [2] and in experiment [5] was inactive.

For `CC(C)=CCC/C(C)=C/C(=O)O`, the Potency entry in experiment [1], in experiment [4], in [6] and in experiment [7] was “inactive” throughout. Besides, the call in experiment [2] and in experiment [5] was inactive.

With `CCCCCCCCCCCCI`, in experiment [2], the outcome was inactive. The Potency result in [4], in experiment [6] and in [7] was “inactive” each time.

For `CCC(C)OC(=O)N1CCCCC1CCO` (stereo unspecified), the Potency result in experiment [1], in [4], in experiment [8] and in experiment [6] was “inactive” each time. For the same compound, the outcome in [3] and in experiment [5] was inactive.

With `CN(C)C(=O)C(CCN1CCC(O)(c2ccc(Cl)cc2)CC1)(c1ccccc1)c1ccccc1`, the outcome in [2] was inactive. Moreover, the Potency entry in experiment [4] and in experiment [7] was “inactive” each time. In addition, the Potency is 21.1 µM (active) in experiment [8] and 10.7 µM (active) in experiment [6]. Also, in experiment [9], the activity change, positive = activation is -39.4% [at 42.5 µM] (inactive).

As for `O=C(O)Cc1cc(I)c(Oc2cc(I)c(O)c(I)c2)c(I)c1`, the Potency in [1] is 24.1 µM (active). Also, the Potency result in experiment [4], in experiment [6] and in experiment [7] was “inactive” throughout. In addition, the compound was called inactive in [5].

With `CC(=O)OC(C)(C)C`, the Potency result in experiment [1], in experiment [8], in experiment [6] and in experiment [7] was “inactive” throughout. The compound was called inactive in experiment [2] and in experiment [5].

As to `O=c1[nH]c(=O)n([C@H]2O[C@H](CO)[C@@H](O)[C@@H]2O)cc1/C=C\Br`, the Potency entry in experiment [1], in experiment [4], in experiment [6] and in experiment [7] was “inactive” in each case. In addition, the call in experiment [2] and in experiment [5] was inactive.

`c1ccc(CCCc2ccccn2)cc1`: the Potency result in [1], in experiment [8], in [6] and in [7] was “inactive” throughout. Besides, the result in experiment [2], in experiment [3] and in experiment [5] was inactive.

As to `CC(C)(O)C(=O)c1ccc(OCCO)cc1`, the Potency result in [1], in experiment [4], in experiment [6] and in experiment [7] was “inactive” in each case. The compound was called inactive in experiment [2], in [3] and in experiment [5].

As to `O=[N+]([O-])c1ccc(Oc2ccc([N+](=O)[O-])cc2)cc1`, the Potency result in experiment [1], in [8] and in [7] was “inactive” each time. Moreover, the result in experiment [2], in experiment [3] and in experiment [5] was inactive. Besides, the activity change, positive = activation in experiment [9] was -4.74% (inactive).

For the compound `CC(C)c1cccc(C(C)C)c1N`, the Potency result in experiment [1], in experiment [8], in experiment [6] and in experiment [7] was “inactive” throughout. The outcome in experiment [2], in [3] and in experiment [5] was inactive.

`OC/C=C/c1ccccc1`: the Potency result in experiment [1], in [6] and in experiment [7] was “inactive” each time. The call in experiment [2], in [3] and in experiment [5] was inactive.

Take `O=C(O)/C=C/c1ccc(Cn2ccnc2)cc1`: the Potency entry in [1], in [6] and in [7] was “inactive” each time. In addition, the call in [5] was inactive.

Take `CCCCCCOC(=O)c1ccccc1O`: the Potency entry in [1], in experiment [4], in experiment [8] and in experiment [6] was “inactive” throughout. For the same compound, the compound was called inactive in [3] and in experiment [5].

As for `Cc1ccc(Nc2ccc(O)c3c2C(=O)c2ccccc2C3=O)cc1`, the Potency entry in experiment [1], in experiment [4], in [6] and in experiment [7] was “inactive” throughout. Further, the call in [2], in experiment [3] and in experiment [5] was inactive.

Consider `O=C1C(CCS(=O)c2ccccc2)C(=O)N(c2ccccc2)N1c1ccccc1` (stereo unspecified), for which the Potency entry in experiment [1], in experiment [6] and in experiment [7] was “inactive” each time. For the same compound, the compound was called inactive in experiment [2] and in experiment [5].

Consider `COCc1ccc(COC)cc1`, for which the Potency entry in experiment [1], in [4], in experiment [6] and in experiment [7] was “inactive” in each case. For the same compound, the compound was called inactive in experiment [2], in experiment [3] and in experiment [5].

`OCCCCCCO`: the Potency result in experiment [1], in experiment [4], in experiment [6] and in experiment [7] was “inactive” throughout. Further, the result in experiment [2], in experiment [3] and in experiment [5] was inactive.

As for `NC1CCN(c2cccc(Cl)n2)CC1`, the Potency result in experiment [1], in [6] and in [7] was “inactive” each time. Moreover, the compound was called inactive in [5].

As for `CC(C)CCOC(=O)CC(C)C`, the Potency result in experiment [1] and in [6] was “inactive” each time. For the same compound, the outcome in experiment [2], in experiment [3] and in [5] was inactive.

For `NC(=O)Nc1nc2ccccc2[nH]1`, the Potency entry in experiment [1], in [6] and in experiment [7] was “inactive” each time. Besides, the outcome in experiment [2] and in experiment [5] was inactive.

On to `CSc1nc(NC2CC2)nc(NC(C)(C)C)n1`, for which the Potency result in [1], in experiment [4] and in experiment [7] was “inactive” throughout. Further, the outcome in [3] and in [5] was inactive. Also, in [6], the Potency was 24.5 µM (active).

`Cc1c(C)n(CCN(C)C)c2ccc(C(=O)OCCN(C)C)cc12`: the call in [2] and in [5] was inactive. For the same compound, the Potency result in experiment [4], in experiment [8] and in experiment [7] was “inactive” each time. The activity change, positive = activation in [9] is -20.1% [at 42.5 µM] (inactive).

Turning to `C(=C(c1ccccc1)c1ccccc1)c1ccccc1`, the Potency result in [1], in [6] and in [7] was “inactive” each time. In addition, the compound was called inactive in experiment [3] and in [5].
